Source: PubChem BioAssay
Hits are enriched below; roughly 0.92% of the tested compounds scored in any of these assays.
FEN1 inhibitor – blocks human flap endonuclease 1. P39748. Recombinant FEN1 flap cleavage, fluorescence, 15 min. Potency, µM (titrated, usually from 114 µM), actives largely listed as inhibitors. actives 0.35% (n = 390,000); note: nearly all actives have a fitted effect of over 65% in size
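With each library titrated from low to high concentration, compounds met 10 nM FEN1 for 15 min at room temperature before 50 nM substrate was added; readings at 0 and 15 min fed four-parameter Hill curve fits.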
TDP1 block – blocks human tyrosyl-DNA phosphodiesterase 1; Q9NUW8; Potency, µM (titrated, usually from 130 µM), actives largely listed as inhibitors; actives 0.28% (n = 350,000); recombinant TDP1, AlphaScreen DNA substrate cleavage; AID 485290; note: nearly all actives have a fitted effect of over 40% in size
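Recombinant human Tdp1 (E. coli-expressed, 1 nM final) preincubated with compounds 15 min at room temperature, then 5'-biotin/3'-phosphotyrosine-FITC DNA substrate (15 nM final) added for 5 min. AlphaScreen beads (10 ug/ml final) added 10 min; cleavage lowers signal.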
RECQ1 helicase – RECQ1 (human) helicase inhibition; P46063; RECQ1 DNA unwinding, red fluorescence kinetic read; Potency, µM (titrated, usually from 57.3 µM), actives largely listed as inhibitors; actives 0.54% (n = 240,000); AID 2549; note: nearly all actives have a fitted effect of over 30% in size
Target sequence (P46063 whole entry, looked up): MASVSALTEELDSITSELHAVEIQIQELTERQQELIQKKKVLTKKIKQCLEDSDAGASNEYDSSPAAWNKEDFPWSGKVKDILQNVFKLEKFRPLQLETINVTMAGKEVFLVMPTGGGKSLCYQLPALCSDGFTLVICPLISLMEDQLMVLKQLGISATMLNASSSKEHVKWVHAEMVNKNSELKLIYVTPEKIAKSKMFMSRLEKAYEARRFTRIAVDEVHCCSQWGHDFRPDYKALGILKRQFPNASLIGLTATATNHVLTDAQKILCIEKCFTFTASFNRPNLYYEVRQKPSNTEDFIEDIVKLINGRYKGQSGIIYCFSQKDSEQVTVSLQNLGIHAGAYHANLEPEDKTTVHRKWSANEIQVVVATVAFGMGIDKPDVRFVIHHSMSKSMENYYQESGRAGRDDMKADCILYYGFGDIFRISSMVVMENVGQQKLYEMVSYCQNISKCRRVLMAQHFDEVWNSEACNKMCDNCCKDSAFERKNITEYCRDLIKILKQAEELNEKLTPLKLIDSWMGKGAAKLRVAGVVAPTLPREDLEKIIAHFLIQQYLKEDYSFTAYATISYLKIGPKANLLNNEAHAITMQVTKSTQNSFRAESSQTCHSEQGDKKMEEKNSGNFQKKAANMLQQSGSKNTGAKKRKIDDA
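RECQ1T1 50 nM; forked duplex (20 bp + 30-nt ss tails) 200 nM, ATP 2 mM final; pH 8.0, 2 mM MgCl2, 2.5 ug/ml poly(dI-dC); 15 min compound preincubation; discontinuous kinetic read over 2 h at RT.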
APEX1 inh – inhibitors of human APE1 endonuclease | P27695 | recombinant APE1, TAMRA/BHQ-2 abasic DNA cleavage fluorescence | Potency, µM (top dose mostly 65.8 µM), actives largely listed as inhibitors | actives 0.35% (n = 350,000); note: nearly all actives have a fitted effect of over 55% in size
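APE1 at 0.75 nM final was preincubated with compound 15 min at room temperature, then 50 nM double-stranded THF abasic-site substrate (5'-TAMRA/3'-BHQ-2) was added. Fluorescence (ex 525/em 598 nm) was read kinetically; third-minus-first read gave activity.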
BLM inh – blocks DNA unwinding by human BLM helicase; P54132; recombinant BLM DNA unwinding, fluorescence dequenching; Potency, µM (series often up to 56.1 µM), most hits filed as inhibitors; actives 0.2% (n = 350,000); AID 2528; note: nearly all actives have a fitted effect of over 35% in size
Numbers stand for hits; i = inactive; ? = inconclusive; nt = no result shown; ! = repeats disagree; [ ] = dose if it differs, or a comment. Calls come from the whole dose curve; as a rule, active = well fitted curve in the direction sought with a large enough effect; inconclusive = small, poorly fitted or top-dose-only effect, or another doubt; inactive = no such curve, though single readings can be large; an effect the other way counts as inactive or inconclusive.

SMILES	FEN1 inhibitor	TDP1 block	RECQ1 helicase	APEX1 inh	BLM inh
COc1cc(C)cc(C(=O)O)c1C1=C(O)c2cccc(O)c2C(=O)C1=O	?	nt	?	35.5µM	i
CCCC(NC(=O)Cc1c(C)c2cc3c(C)c(C)oc3c(C)c2oc1=O)C(=O)N[C@@H](Cc1ccccc1)C(=O)O (some centres not stated)	i	nt	nt	21µM	i
Cc1c(P(=S)(c2ccccc2)c2ccccc2)c2ccccc2n1CCCc1ccccc1	nt	i	nt	nt	nt
Cc1ccc(-n2ncc(C(=O)N3CCC(c4ccccc4)C3)c2C2CCN(C(=O)OC(C)(C)C)CC2)cc1 (configuration not stated)	i	i	nt	nt	i
Cc1ccc(NC(=O)CN2C(=O)N/C(=C/c3ccc(C)s3)C2=O)cc1	i	i	i	i	i
CC1(C)CC(=O)C=C(NCc2cccc(C(F)(F)F)c2)C1	i	i	i	i	i
Cc1ccc(CNc2ccc(N3CCN(C)CC3)cc2)cc1	nt	nt	nt	i	nt
Cc1ccnc2c1ccc1c(C)ccnc12	25µM	i	nt	i	nt
Nc1ccc(N)c(Cl)c1	nt	i	22µM	?	nt
NNC(=S)Nc1cccc(-c2n[nH]c(=S)o2)c1	50.1µM	i	i	i	i
COc1cccc(C2c3c(ncn(-c4cccc(Cl)c4)c3=N)Oc3ccc4ccccc4c32)c1 (configuration not stated)	nt	i	nt	nt	nt
COc1ccc(-c2cc(C(=O)NCc3ccco3)c3ccccc3n2)c(OC)c1	i	8.9µM	nt	i	i
O=c1oc2cc([N+](=O)[O-])ccc2nc1/C=C(\O)c1cccc(Br)c1	25.1µM	nt	i	i	i
NCC(=O)N[C@@H](CCCN=C(N)N)C(=O)NCC(=O)N[C@@H](CC(=O)O)C(=O)N[C@@H](CO)C(=O)N1CCC[C@H]1C(=O)O	nt	i	i	i	i
CC(C)(C)OC(=O)C[C@H]1C/C=C\C[C@H](CC(=O)N[C@@H](CO)Cc2ccccc2)C(=O)N[C@H](C(C)(C)C)COC1=O	i	i	nt	13.4µM	nt
CCOc1cc(/C=N/N=C2/NC(=O)C(CC(=O)O)S2)ccc1OCc1ccc(Cl)cc1Cl (configuration not stated)	?	20µM	i	?	i
O=[N+]([O-])c1ccc(Nc2nc(Cl)nc(NCCO)n2)cc1	i	i	i	i	i
Nc1nc2c(s1)CCc1c-2cnn1-c1ccccc1	18µM	i	?	i	i
c1ccc(CCNc2ccnc3cc4ccccc4cc23)cc1	50µM	i	i	i	i
O=C(NN=C1CCCC1)c1ccccc1[N+](=O)[O-]	i	40µM	nt	i	i
CC(C)(CS(=O)(=O)[O-])NC(=O)CC[N+](C)(C)CCO	39.8µM	i	1.41µM	6.31µM	14.1µM
CCCn1c(=O)c(C(=O)NCCCc2ccccc2)c(O)c2ccccc21	i	i	nt	i	i
COc1ccc(/C=N/N(C)C2=NS(=O)(=O)c3ccccc32)cc1	i	nt	nt	i	i
CCSc1cc(N2CCCC2)nc(-c2ccc(C)cc2)n1	89µM	i	i	?	i
COC(=O)\C(C(C)=O)=C(/C=C/C=C/C=C/N(C)C)N(C)C	?	3.2µM	25µM	7.9µM	i
SMILES	FEN1 inhibitor	TDP1 block	RECQ1 helicase	APEX1 inh	BLM inh
CCN(CC)/[N+]([O-])=N/Oc1ccc([N+](=O)[O-])cc1[N+](=O)[O-]	i	nt	nt	nt	nt
CSc1nsc(/C=C/Nc2ccc(C(=O)O)cc2)c1C#N	i	i	i	?	28µM
COc1ccccc1CNS(=O)(=O)c1ccc2c(c1)NC(=O)CC(=O)N2	i	i	nt	nt	i
CCCC1=Nc2cc(C(=O)NCCc3ccccc3)ccc2Sc2ccc(C)cc21	79µM	i	nt	nt	i
COc1ccc(OC)c(NC(=O)CSc2sc3c(O)cc(=O)[nH]c3c2C#N)c1	79µM	i	nt	i	i
Cc1ccc(NC(=O)COC(=O)CCC2CCCC2)c(Br)c1	i	56µM	nt	i	nt
C[N+]1(CC(=O)c2ccc(Cl)c(Cl)c2)CCOCC1	i	nt	nt	nt	nt
O=C(CSc1nnc(-c2cccc([S+](=O)([O-])N3CCCC3)c2)n1-c1ccccc1)Nc1ccc2c(c1)OCCO2	nt	nt	nt	i	nt
C(=C\c1ccco1)/C1=NN(c2ccccc2)C(c2ccco2)C1 (configuration not stated)	i	?	i	i	i
O=C(NCc1ccc(F)cc1)C1CCCCN1S(=O)(=O)c1ccc(F)cc1 (configuration not stated)	i	i	nt	nt	i
C=CC[n+]1c(/C=C2\C=Cc3cc(C)ccc3N2CC)ccc2ccccc21	40µM	i	i	i	i
O=c1cnc2ccccc2n1Cc1ccccc1C(F)(F)F	i	50µM	nt	i	i
CC(Oc1ccccc1)C(=O)Nc1ccccc1C(=O)OCc1cc(=O)n2nc(C3CC3)sc2n1 (configuration not stated)	i	i	nt	nt	i
COc1ccc(C2c3c(nc(CCc4ccccc4)[nH]c3=O)Oc3ccc4ccccc4c32)cc1OC (configuration not stated)	nt	i	nt	nt	nt
Cc1cc(NC(=O)CS(=O)CC(=O)Nc2c(C)cccc2C)ccc1-n1cnnn1 (configuration not stated)	i	i	nt	i	i
COc1ccc(-c2nc3c(c4c2C[C@H](c2ccccc2)OC4)CN(S(=O)(=O)c2ccc(C#N)cc2)CC3)c(C)c1	nt	i[21 µM]	i[11.5 µM]	i[12.4 µM]	i[12.4 µM]
C/C(=N\Nc1nc2ccccc2[nH]1)c1ccc(Cl)s1	i	i	31.6µM	i	i
Cc1cc2c(n1-c1ccc(C(=O)O)cc1)CCCCC2	nt	nt	nt	6µM	i
C/C(CC(=O)N1CCN(C=O)CC1)=N\NC(=O)c1cc2ccccc2cc1O	i	i	28µM	i	i
CC(C)(C)OC(=O)Cc1nnc(-c2nc3ccccc3[nH]2)s1	nt	i	nt	nt	nt
CCOC(=O)C1=C(O)/C(=C\c2cccs2)N=C1C	i	i	i	i	i
COc1cccc(C2c3c(ncn(-c4ccccc4Cl)c3=N)Oc3ccc4ccccc4c32)c1 (configuration not stated)	nt	i	nt	nt	nt
O=C1c2ccccc2C(=O)C12OC2c1cccc2ccccc12 (configuration not stated)	i	i	i	i	18µM
CCc1ccc(NC(=O)CCCc2nnc3n(CC(C)C)c(=O)c4sccc4n23)cc1	i	i	nt	nt	i
O=C(CSc1nnc(SCc2ccccc2)s1)N/N=C/C=C/c1ccco1	?	i	22µM	13µM	25µM
SMILES	FEN1 inhibitor	TDP1 block	RECQ1 helicase	APEX1 inh	BLM inh
Cc1ccc(CNC(=O)CSc2nc3ccccc3nc2Cc2ccc(C)cc2)cc1	i	i	nt	nt	i
O=C(O)c1cccc(-n2cccc2/C=C\[N+](=O)[O-])c1	?	nt	i	12.6µM	i
CCOC(=O)C1=C(O)/C(=C\c2ccc(CNC(=O)C(=O)Nc3ccccc3)o2)N=C1C	i	i	i	i	35.5µM
COC(=O)c1ccc(NC(=O)CCc2c(C)nn(-c3ccc(N4CCOCC4)nn3)c2C)cc1	i	i	nt	nt	i
Cc1ccc(OCC(=O)c2c(N)n(C)c(=O)n(C)c2=O)c([N+](=O)[O-])n1	?	3.16µM	nt	15µM	nt
Cc1csc(CNc2ncnc3cc(-c4ccc5c(c4)OCO5)ccc23)n1	nt	i	nt	nt	nt
